OTUD3 inh: blocks human OTUD3 ubiquitin-rhodamine cleavage; purified OTUD3, Ub-rhodamine fluorescence, 2 h; inhibition, % at 25 µM; 47,000 tested, 0.7% active; AID 1645858
USP17 inh: human USP17-like deubiquitinase inhibition. A8MUK1. purified USP17, Ub-rhodamine cleavage fluorescence, 3 h. inhibition, % at 50 µM. 47,000 tested, 6.5% active
USP30 inh: blocks human USP30 ubiquitin-rhodamine cleavage; Q70CQ3; purified USP30, Ub-rhodamine cleavage fluorescence; inhibition, % at 25 µM; 47,000 tested, 5.3% active; AID 1645860
USP8 block: inhibitors of human USP8 deubiquitinase | P40818 | purified USP8, Ub-rhodamine cleavage fluorescence, 30 min | inhibition, % at 20 µM | 47,000 tested, 4.2% active | AID 1645853
Target sequence (P40818 whole entry, looked up): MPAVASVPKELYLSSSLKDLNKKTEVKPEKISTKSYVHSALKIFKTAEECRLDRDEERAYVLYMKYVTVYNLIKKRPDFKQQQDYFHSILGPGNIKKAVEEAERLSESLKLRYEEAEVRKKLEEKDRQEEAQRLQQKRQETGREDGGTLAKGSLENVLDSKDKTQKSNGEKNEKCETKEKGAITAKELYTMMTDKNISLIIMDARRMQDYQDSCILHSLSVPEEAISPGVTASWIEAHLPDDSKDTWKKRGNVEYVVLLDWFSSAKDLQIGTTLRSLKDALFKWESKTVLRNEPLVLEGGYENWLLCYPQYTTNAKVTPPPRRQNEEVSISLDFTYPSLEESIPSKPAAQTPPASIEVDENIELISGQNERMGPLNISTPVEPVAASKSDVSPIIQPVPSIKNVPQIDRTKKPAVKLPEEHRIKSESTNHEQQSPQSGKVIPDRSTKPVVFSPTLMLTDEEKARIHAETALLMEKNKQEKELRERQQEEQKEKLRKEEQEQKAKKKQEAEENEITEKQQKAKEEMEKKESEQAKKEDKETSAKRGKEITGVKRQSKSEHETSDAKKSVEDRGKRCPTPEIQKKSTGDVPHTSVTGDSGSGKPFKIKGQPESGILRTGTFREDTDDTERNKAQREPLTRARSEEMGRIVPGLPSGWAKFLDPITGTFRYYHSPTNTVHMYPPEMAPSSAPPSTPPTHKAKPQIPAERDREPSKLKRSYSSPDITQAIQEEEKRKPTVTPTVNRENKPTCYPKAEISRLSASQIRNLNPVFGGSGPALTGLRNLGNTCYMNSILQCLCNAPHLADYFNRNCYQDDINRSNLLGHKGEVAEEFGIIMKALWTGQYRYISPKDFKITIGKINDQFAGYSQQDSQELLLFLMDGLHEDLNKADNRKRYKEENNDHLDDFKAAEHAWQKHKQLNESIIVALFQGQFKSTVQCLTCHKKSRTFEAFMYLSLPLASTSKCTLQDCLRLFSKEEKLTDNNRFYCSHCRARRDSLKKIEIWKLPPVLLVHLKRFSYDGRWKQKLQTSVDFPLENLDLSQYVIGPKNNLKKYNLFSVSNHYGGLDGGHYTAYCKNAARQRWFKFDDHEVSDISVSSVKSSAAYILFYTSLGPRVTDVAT
USP28 block: blocks human USP28 ubiquitin-rhodamine cleavage; purified USP28, Ub-rhodamine cleavage fluorescence, 30 min; inhibition, % at 25 µM; 47,000 tested, 3% active; AID 1645857
* = called active by the depositor; i = inactive; · = not tested or not shown. In the library only some 13% were active in any assay of this set; here they are far more common. No stated cut-off is given here; in the data, active means inhibition above about 30%; inactive means the rest.

SMILES	OTUD3 inh	USP17 inh	USP30 inh	USP8 block	USP28 block
O=C(c1c(F)cccc1F)N1CCC(c2nc3c(nnn3Cc3ccccc3)c(=O)[nH]2)CC1	-4	-5	4	-5	-2
CCOC(=O)N1CCN(C(=O)c2cn(CC)c3ccc(S(=O)(=O)N4CCc5ccccc5C4)cc3c2=O)CC1	3	19	-8	46*	0
CC1CCCCN1S(=O)(=O)c1ccc(C(=O)Nc2ccc(S(N)(=O)=O)cc2)cc1 (configuration not stated)	18	56*	71*	29	35*
O=C(COc1ccccc1-c1nnc(-c2ccccc2)o1)NCc1ccco1	-15	20	-45	84*	-17
O=C(Cn1cc(S(=O)(=O)Cc2ccccc2)c2ccccc21)Nc1ccccc1	-5	22	-135	34*	-18
CC(OC(=O)CNS(=O)(=O)c1ccc2ccccc2c1)C(=O)Nc1ccc(Cl)cc1Cl (configuration not stated)	15	·	46*	14	21
O=C(CSc1nc2ccccc2[nH]1)Nc1cccc2c1OCCO2	13	-18	-38	-10	41*
CN(C)c1ccc(C2CC(c3ccc(Br)cc3)=NN2C(=O)CCC(=O)O)cc1 (configuration not stated)	13	32*	26	23	23
Cc1cc(F)ccc1NC(=O)C1CCN(c2nc3nc[nH]c(=O)c3s2)CC1	-22	0	-80	-7	-30
COc1cccc(CNC(=O)c2ccccc2OCc2ccccc2)c1	17	31*	41*	10	19
COC(=O)C1(Cc2ccc(O)cc2)OC(=O)C(O)=C1c1ccc(O)cc1 (configuration not stated)	78*	85*	70*	-8	78*
Cc1cccc(Cn2cc(C(=O)O)c3ccccc3c2=O)c1	0	-5	-4	6	8
Cc1cc(F)ccc1S(=O)(=O)N1CCc2cc3ccccc3nc21	5	5	-14	0	8
O=C(CSc1nnc(-c2cc3ccccc3[nH]2)o1)Nc1cccc(F)c1	-22	-38	-85	15	-21
CN1CC(=O)N(C2CCCNC2)Cc2c(NCC3CC3)ncnc21 (configuration not stated)	13	-43	26	1	16
COc1ccc(CNc2nn3c(-c4ccncc4)cnc3s2)cc1	5	34*	86*	11	70*
COc1ccc(Cn2c(=O)sc3ccccc3c2=O)cc1	12	10	25	20	44*
CNc1nc(C2CCCN(C)C2)nc2c1CN(C(=O)Cc1c[nH]c3ccccc13)CC2 (configuration not stated)	-1	10	10	8	7
CCCCOc1ccccc1C(=O)Oc1ccc(-n2cnnn2)cc1	8	11	17	19	29
O=c1[nH]cc(-c2cccs2)c(=O)[nH]1	-8	-2	-9	-69	-10
O=C(CNC(=O)c1cc(F)cc(F)c1)Nc1nc2ccccc2[nH]1	9	8	17	36*	5
CCc1ccccc1N(C)C(=O)c1[nH]nc2c1CSc1ccccc1-2	6	8	14	4	12
COC(=O)c1cc(NC(=O)Nc2cccc(Cl)c2)cc(C(=O)OC)c1	3	22	28	7	4
COc1ccc(Cl)cc1-n1nnc(C(=O)N2CCc3ccccc3C2)c1C	15	·	83*	12	33*
Cc1cc(NCC(=O)NCc2ccccc2)n2nc(-c3cccnc3)nc2n1	-6	-9	-7	1	-8
SMILES	OTUD3 inh	USP17 inh	USP30 inh	USP8 block	USP28 block
COc1ccc(C(=O)CC(=O)C(=O)Nc2ccc(F)cc2)cc1	-3	3	-11	-35	7
O=C(NCc1ccncc1)c1nc(-c2ccc3[nH]ccc3c2)no1	1	2	1	2	5
O=C(NCc1ccc(-c2nc3cnccc3o2)cc1)c1ccccc1Br	13	68*	25	15	14
CC1=C(C(=O)OCc2ccc3c(c2)OCO3)C(c2ccccc2C)CC(=O)N1 (configuration not stated)	6	13	28	7	15
COc1cc(NC(=O)Cn2c(=O)[nH]c3ccccc3c2=O)cc(OC)c1	11	53*	73*	19	25
Cc1cc(C)n(CC(=O)NCc2cccc(F)c2)c1-c1nc(C2CC2)no1	5	8	25	19	8
Cc1nc(C2CN(Cc3nc4ccccc4n3C)CCO2)cc(=O)[nH]1 (configuration not stated)	8	8	0	31*	12
